Fluor 339 460 – intrinsic fluorescence of library compounds, ex339/em460 – biochemical, MLSMR library, data from DPM-DC assay, artefact control, profiling panel | fluorescence fold increase at 10 µM | hit rate 5.5% among 65,000 | compound autofluorescence, ex339/em460 nm, NADH buffer; hits give high values; 1 = no-compound wells, NADH background;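 active = at 10 µM, mean starting fluorescence two-fold or more over control wells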;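 also: signal is the first read of a kinetic run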
MK inhibit – S. pneumoniae mevalonate kinase inhibition. inhibition, % at 10 µM. hit rate 0.48% among 65,000. purified MK, PK/LDH-coupled NADH absorbance 340 nm;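 active = ranked among the strongest by inhibition in the single 10 µM screen, a fixed top-ranked set picked for dose follow-up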
Spn DPM-DC inh – inhibitors of Streptococcus pneumoniae diphosphomevalonate decarboxylase; purified DPM-DC, PK/LDH coupled NADH fluorescence; calls only at 10 µM; hit rate 0.49% among 65,000;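 active = the 320 compounds with the highest percent inhibition in the single-dose primary screen, excluding strongly autofluorescent ones, cut at about 32% in these data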;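 also: kinetic rate of NADH fluorescence loss reporting ADP formed by the decarboxylase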
PMK inhibit – blocks S. pneumoniae phosphomevalonate kinase; purified PMK, PK/LDH-coupled NADH absorbance 340 nm; inhibition, % at 10 µM; hit rate 0.49% among 65,000;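 active = top-ranked compounds by inhibition in the single 10 µM screen, taking a fixed number of the strongest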;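 also: 0% = full reaction with DMSO carrier and 100% = background rate without enzyme reaction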
NADH coupling – blocks coupling enzymes of NAD/NADH assays | coupled PK/LDH NADH assays, four targets | IC50, µM (highest dose often 10 µM), inactives show top-dose inhibition | hit rate 0.02% among 65,000 | AID 774;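 active = single-dose screening hits from any of four coupled enzyme assays that gave an IC50 when retested across doses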;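 also: the DPM-DC format reads NADH fluorescence rather than 340 nm absorbance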
A340 absorber – compounds absorbing at 340 nm | compound absorbance at 340 nm, fold over control | fold change at 10 µM | 65,000 tested, under 10 active | AID 708;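 active = at 10 µM dose, initial 340 nm absorbance at least 2 fold that of control wells; inactive = change under 2 fold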;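 also: initial absorbance extrapolated from kinetic A340 decline of NADH oxidation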
Starred values were filed as active, the others as inactive; i = inactive; . = no result given; + = active, no number. Rows were chosen to be rich in hits. Some 6.8% of all compounds tested hit in one or more screens of this group.

SMILES | Fluor 339 460 | MK inhibit | Spn DPM-DC inh | PMK inhibit | NADH coupling | A340 absorber
COc1cccc(N2CCN(c3ncnc4c3[nH]c3ccccc34)CC2C)c1 (stereo not given) | 1.4 | 3 | i | 0 | 7% | 1.1
COc1ccc(NC(=O)c2ccco2)cc1NC(=O)c1cc2ccccc2o1 | 1.2 | 2 | i | 16 | 7% | 1.1
CC1=C(C)C(=O)NC(Nc2nc(C)c3cc(C)cc(C)c3n2)N1 (stereo not given) | 0.99 | 5 | i | 5 | 2% | 1
COc1ccc(CCNC(=O)Cn2cnc3c(cnn3-c3ccccc3Cl)c2=O)cc1OC | 1.1 | 4 | i | 20 | 8% | 0.97
COC(=O)c1[nH]c2cccc(OC)c2c1NC(=O)CCN1CCN(c2cccc(Cl)c2)CC1 | 2.6* | 9 | i | 13 | 12% | 1
COc1ccc(-n2nc3cc(C)c(NC(=O)c4cccnc4)cc3n2)cc1 | 3.3* | 8 | i | 10 | 14% | 1.1
CN(C)S(=O)(=O)c1cccc(C(=O)C2=C3SC=C(c4ccccc4)N3CC2)c1 | 1.1 | 10 | + | 0 | 37% | 1.1
CCN(CC)Cc1c[nH]c2c(C(=O)OC)cccc12 | 2.1* | 3 | . | 15 | 9% | 1
Cc1cc(NCc2ccco2)nc2cc(O)ccc12 | 2.1* | 3 | . | 0 | 2% | 1.1
CNC(=O)c1cc2c(=O)n3cc(C)ccc3nc2n(C(C)C)c1=N | 5* | 7 | . | 7 | 7% | 1
CC(=O)NC12CC3CC(C1)CC(C(=O)OCC(=O)Nc1ncc(Cl)cc1Cl)(C3)C2 | 1.1 | 0 | i | 0 | 0% | 1
Cc1csc(NC(=O)c2sc3nc(-c4cccs4)ccc3c2N)n1 | 2.4* | 1 | . | 0 | 2% | 1.1
Cc1ccc(S(=O)(=O)Nc2nc3ccccc3nc2NCc2ccco2)cc1 | 1.6 | 2 | i | 3 | 5% | 1.1
Cc1nc2ccccc2c(=O)n1N | 1 | 3 | i | 6 | 3% | 1
CCN(Cc1ccccc1)S(=O)(=O)c1ccc(C(=O)Nc2nnc(-c3ccccc3OC)o2)cc1 | 3.8* | 2 | . | 14 | 8% | 1.1
O=C(NC1CCCCC1)N(CCN1CCOCC1)Cc1cc2cc3c(cc2[nH]c1=O)OCCO3 | 4.4* | 9 | . | 10 | 10% | 1.1
COc1ccc(-c2csc(NCc3ccco3)n2)cc1C | 1.1 | 12 | i | 7 | 6% | 1
COc1ccc(-c2nnc(-c3cccnc3)o2)cc1OC | 1.6 | 6 | i | 0 | 4% | 1.1
CSc1nnc(-c2ccc(S(=O)(=O)N3CCCC3)cc2)n1C | 1.1 | 8 | i | 6 | 5% | 1
CC(Sc1nnc(-c2cc3ccccc3o2)n1-c1ccccc1)C(=O)O (stereo not given) | 1.1 | 3 | i | 3 | 2% | 1
CC1=NN(c2ccccc2)C(=O)C1 | 1 | 53* | i | 0 | 5% | 1
CC(C)c1nnc(NC(=O)CCC(=O)NCc2ccc3c(c2)OCO3)s1 | 1.1 | 6 | i | 11 | 2% | 0.99
COc1cc(OC)cc(-c2nc(-c3ccccc3)no2)c1 | 1.2 | 10 | i | 4 | 6% | 1
Cn1c(/N=C/c2c[nH]c3ccccc23)nc2ccccc21 | 1.1 | 14 | i | 0 | 5% | 1.1
CCNc1nc(NCc2ccccc2)nc(Oc2ccc(=O)[nH]n2)n1 | 2.6* | 7 | i | 4 | 4% | 1
SMILES | Fluor 339 460 | MK inhibit | Spn DPM-DC inh | PMK inhibit | NADH coupling | A340 absorber
c1ccc2c(c1)NC(c1ccncc1)n1c-2nc2ccccc21 (stereo not given) | 1.5 | 6 | i | 2 | 5% | 1.1
CC(=O)N(Cc1ccco1)C1(C(=O)NC2CCCCC2)CCCCC1 | 1.2 | 8 | i | 6 | 5% | 1
Cc1ccc2oc(=O)c3cc(C(=O)NCCN4CCN(C)CC4)sc3c2c1 | 2.2* | 9 | . | 9 | 9% | 1.2
COC(=O)c1[nH]c2ccc(C)cc2c1NC(=O)CN1CCCC(C)(C)C1 | 1.8 | 11 | i | 9 | 5% | 1
CC(C)(NCc1ccccc1Cl)C(=O)O | 1.1 | 0 | i | 12 | 4% | 1
COc1cc(C(=O)N2CCC(NC(=O)C(Cc3ccccc3C)NC(C)=O)CC2)cc(OC)c1OC (stereo not given) | 1.1 | 6 | i | 12 | 6% | 1
NC(=O)c1cc2ccc(O)cc2oc1=NCc1ccccc1 | 4.6* | 0 | . | 19 | 10% | 1
O=C(Nc1ccc(Oc2ccccc2)cc1)c1cnc2n(c1=O)CCS2 | 1.9 | 2 | i | 3 | 11% | 1.1
CC(C)C(C(=O)NCC1CCCO1)N(Cc1ccco1)C(=O)CNS(=O)(=O)c1ccc(F)cc1 (stereo not given) | 1 | 6 | i | 27* | 11% | 1
Cc1ccc(-c2cnc(-c3ccncc3)o2)cc1 | 2.2* | 4 | . | 11 | 8% | 1.1
Cc1c(C(=O)Nc2ccc(-n3cnnn3)cc2)oc2ccccc12 | 3.8* | 13 | . | 10 | 12% | 1.1
CCOc1ccccc1NC(=O)Cn1c(C)cc(COC)c(C#N)c1=O | 1.3 | 9 | i | 13 | 8% | 1.1
CC(C)(C)C(=O)N=C1SC2CS(=O)(=O)CC2N1c1ccc2c(c1)OCO2 (stereo not given) | 1 | 2 | i | 3 | 3% | 0.99
COC(=O)CNC(=O)COC(=O)c1cc(Cl)cc(Cl)c1N | 3.4* | 2 | . | 6 | 1% | 1
CC1CCC(N2CCN(S(C)(=O)=O)CC2)CC1 (stereo not given) | 1.1 | 29 | i | 10 | 13% | 1
O=C(Nc1sc2c(c1C(=O)NCc1ccco1)CCCC2)c1ccc2c(c1)OCO2 | 2.9* | 15 | . | 6 | 6% | 1
COc1ccc2c(c1OC)C(=O)NC(C)=C(C(=O)OC(C)(C)C)C2O (stereo not given) | 1.1 | 1 | i | 1 | 1% | 1.1
N#Cc1c(N2CCN(C(=O)c3ccco3)CC2)nc(-c2ccccc2)c2c1CCCC2 | 2.2* | 1 | . | 5 | 3% | 1.1
O=C(OCC(=O)N1CCOCC1)c1ccc[nH]c1=O | 1.1 | 6 | i | 9 | 5% | 1
O=C(Nc1ccccc1C(=O)OCC(=O)N1CCc2ccccc2C1)c1ccco1 | 1.4 | 0 | i | 0 | 0% | 1.1
CC(=O)Nc1nn(C)c2nc3cc(C)ccc3cc12 | 2 | 11 | i | 3 | 9% | 1.1
COc1ccc(-c2nnc(SCC(=O)NC(C)c3ccccc3)o2)cc1 (stereo not given) | 1.1 | 11 | i | 9 | 2% | 1
COc1cccc(CC(NC(C)=O)C(=O)NC2CCN(c3nc(C)cc(C)c3C#N)CC2)c1OC (stereo not given) | 3* | 9 | i | 12 | 17% | 1.1
Cc1ccc(S(=O)(=O)c2cc3c(=O)n4ccccc4nc3n(C)c2=N)cc1 | 1.9 | 12 | i | 9 | 13% | 0.99
COc1ccc(C2=NOC(C(=O)NCCCN3CCOCC3)C2)cc1 (stereo not given) | 1.1 | 0 | i | 3 | 2% | 0.99
CCOc1cc(C2C(C(=O)N3CCCCC3)=C(C)NC3=C2C(=O)CCC3)cc(Br)c1O (stereo not given) | 2.5* | 13 | i | 9 | 16% | 1.2
COC(=O)c1oc2ccc(OC)cc2c1N | 2.6* | 2 | i | 20 | 8% | 1

Screens as filed in PubChem.
